# From paper PMC4336329 (PLoS ONE, 2015)
# Among all 310,000 compounds or so, about 14,000 (4.5%) showed an effect of 50% or more. The effect is printed as a negative number. For the sample, strong results were picked, then their nearest neighbours and some compounds at random.
# Molecular target: human ether-à-go-go-related gene (hERG) potassium channel (human, UniProt Q12809)
# Assay: primary screen, population patch clamp on CHO cells stably expressing hERG; higher = less effect of the substance
# 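Also: peak tail current of the secondary pulse compared with the same well before compound.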
# Chain of human ether-à-go-go-related gene (hERG) potassium channel (Q12809 whole entry, looked up): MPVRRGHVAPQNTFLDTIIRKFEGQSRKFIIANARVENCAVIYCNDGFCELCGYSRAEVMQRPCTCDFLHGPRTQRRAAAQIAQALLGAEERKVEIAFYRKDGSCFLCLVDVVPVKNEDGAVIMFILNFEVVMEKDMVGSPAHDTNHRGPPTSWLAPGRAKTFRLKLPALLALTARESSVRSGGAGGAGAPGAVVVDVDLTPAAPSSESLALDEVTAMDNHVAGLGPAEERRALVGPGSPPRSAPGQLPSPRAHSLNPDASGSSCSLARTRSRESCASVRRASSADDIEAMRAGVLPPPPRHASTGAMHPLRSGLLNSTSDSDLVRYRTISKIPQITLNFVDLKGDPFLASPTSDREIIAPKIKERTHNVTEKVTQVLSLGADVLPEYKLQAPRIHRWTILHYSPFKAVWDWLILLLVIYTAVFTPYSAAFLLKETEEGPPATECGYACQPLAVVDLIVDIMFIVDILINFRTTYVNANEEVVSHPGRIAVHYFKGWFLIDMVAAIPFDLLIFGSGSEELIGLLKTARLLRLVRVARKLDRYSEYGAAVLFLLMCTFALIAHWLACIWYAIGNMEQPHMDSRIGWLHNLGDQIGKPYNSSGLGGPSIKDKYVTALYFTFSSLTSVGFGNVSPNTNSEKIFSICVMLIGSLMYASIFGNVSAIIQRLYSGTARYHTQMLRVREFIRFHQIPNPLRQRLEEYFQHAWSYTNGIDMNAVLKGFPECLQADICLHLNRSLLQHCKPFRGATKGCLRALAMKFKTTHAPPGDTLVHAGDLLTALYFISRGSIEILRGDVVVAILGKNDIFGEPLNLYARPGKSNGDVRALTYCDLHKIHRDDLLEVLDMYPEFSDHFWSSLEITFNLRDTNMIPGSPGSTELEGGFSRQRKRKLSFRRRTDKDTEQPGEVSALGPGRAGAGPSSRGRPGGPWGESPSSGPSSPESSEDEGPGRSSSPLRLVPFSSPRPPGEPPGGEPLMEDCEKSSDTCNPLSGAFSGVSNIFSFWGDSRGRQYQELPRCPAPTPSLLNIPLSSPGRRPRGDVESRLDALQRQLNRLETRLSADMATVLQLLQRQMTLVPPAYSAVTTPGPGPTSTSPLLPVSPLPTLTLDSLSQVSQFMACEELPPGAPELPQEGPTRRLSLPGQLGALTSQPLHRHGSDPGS
row,SMILES,"hERG current change (%, negative = inhibition) at 10uM [%]"
1,Cc1cc(C)cc(NC(=S)N(CCN(C)C)Cc2cccs2)c1,-25.1
2,CC(=O)c1cccc(CN2CCN(CCc3ccccc3)C(CCO)C2)c1 (centres unmarked),-53.3
3,CC(C)c1csc(CN2CCN(Cc3ccc(F)cc3)C(CCO)C2)n1 (centres unmarked),-35.3
4,N#Cc1nc(-c2cccs2)oc1NCCc1ccccc1,3.08
5,Cc1cccc(-c2nnc(SCC#N)n2Cc2ccccc2)c1,-66.6
6,Cc1ccc2nc(SCc3cn4c(C)cc(C)nc4n3)[nH]c2c1,-20.9
7,O=C(/C=C/c1ccco1)N1CCC(Cc2ccccc2)CC1,4.42
8,CCOc1ccc2nc(N3CCC(C(=O)N4CCN(C(=O)c5ccco5)CC4)CC3)sc2c1,-81.7
9,NC(=O)C(c1ccccn1)c1ncc(C(F)(F)F)cc1Cl (centres unmarked),11.7
10,C=Cn1cc[n+](CC(=O)c2ccc(-c3ccccc3)cc2)c1.[Br-],7.91
11,COc1cc(NC(=O)CN2CCCCCC2)cc(OC)c1,5.28
12,C(=N\Nc1nncc2ccccc12)/c1ccccc1,1.52
13,COc1ccc(S(=O)(=O)N(C)c2ccc(C(=O)NCc3ccncc3)cc2)cc1,-18.8
14,COc1ccc(-n2ncc3c2CC(C)(C)CC3NC(=O)CSc2ccccn2)cc1 (centres unmarked),-68
15,CCOP(=O)(OCC)/C(C#N)=C/c1ccc(Br)cc1,-13.5
16,Cn1c(CNC(=O)c2ccccc2)nnc1SCC(=O)N1CCN(c2ccccc2)CC1,1.77
17,O=P(O)(Oc1ccccc1)OC(c1ccccc1)C(F)(F)C(F)(F)F (centres unmarked),27.3
18,CN1C(=O)S/C(=C/c2cccnc2)C1=O,-0.904
19,C=CCn1c(C)cc(C(=O)CSc2nnc(NCc3ccccc3)s2)c1C,-8.54
20,COc1ccc(C(=O)NCC(C)NC(=O)c2ccc(OC)c(OC)c2)cc1OC (centres unmarked),13.8
21,COc1ccc(C(CCNCc2ccc(N(C)C)cc2)c2ccccc2OC)cc1 (centres unmarked),-71.1
22,CC1CCCCN1CCCn1c(=S)[nH]c2ccccc2c1=O (centres unmarked),-46.4

row,SMILES,"hERG current change (%, negative = inhibition) at 10uM [%]"
1,Cc1ccc(C(=O)NC(C)c2ccccc2)cc1S(=O)(=O)N1CCOCC1 (centres unmarked),-1.39
2,CN1C(C(=O)NCc2ccc(OC(F)(F)F)cc2)CC2Cn3c(nc4cc(Cl)c(Cl)cc43)C21 (centres unmarked),-77.9
3,Cc1ccc(C(=O)NC(=S)Nc2cc(C(F)(F)F)ccc2Cl)cc1,20.3
4,CCOc1cc(CN2CCN(c3cccc(C(F)(F)F)c3)CC2)ccc1O,-73
5,[Cl-].c1ccc(Cc2cc[n+](Cc3ccccc3)cc2)cc1,4.13
6,CSc1ccccc1NC(=O)CSc1nnc(CNC(=O)c2ccccc2F)n1C,11.2
7,O=C1c2cccc3cccc(c23)C(=O)N1CC1CCN(S(=O)(=O)c2ccc(F)cc2)CC1,2.54
8,Cc1ccc(C(C)C)c(OCC(O)CN2CCOCC2)c1 (centres unmarked),-2.99
9,CCCCN(C)C(=O)c1ccc(S(=O)(=O)N2CCOCC2)cc1,17.3
10,N#Cc1ccsc1NC(=O)CN1CCN(S(=O)(=O)c2ccccc2C(F)(F)F)CC1,-56.9
11,CSc1ccccc1C(=O)N1CCN(c2ccc(F)cc2)CC1,-17.5
12,O=C(NC1CCCN(Cc2ccc(Cl)cc2)C1)c1cccc(N2CCCC2=O)c1 (centres unmarked),-14.8
13,COc1ccc(Cl)cc1S(=O)(=O)N1CCC(C(=O)NCc2ccccn2)CC1,-7.12
14,COc1ccc(/C=C(\C#N)C(=O)NC(C)c2ccccc2)cc1O (centres unmarked),-24.2
15,CCc1nn(CC(=O)NCCc2ccc(S(N)(=O)=O)cc2)c(=O)c2cc3sccc3n12,20.1
16,O=C(NNC(=O)c1ccc([N+](=O)[O-])o1)c1ccccc1,-6.59
17,COC(=O)C1CN(C(=O)COc2ccc(Cl)cc2Cl)c2ccccc2O1 (centres unmarked),-2.51
18,CN1CCc2nc3sc(C#N)c(N)c3c(-c3cccs3)c2C1,-56.8
19,Clc1ccc(-c2nnc3n2CCCS3)cc1,6.34
20,O=C(NCCN1C(=O)S/C(=C\c2ccc(OC(F)F)cc2)C1=O)[C@@H]1CCCN1C(=O)c1cccs1,-63.5
21,CCOC(=O)C1CCN(CC(O)COC(CC)c2ccccc2)CC1.Cl (centres unmarked),-63.7
22,Cc1ccc(C(=O)NCc2ccco2)cc1Br,-11.5
